Measurements reported in ChEMBL document CHEMBL3988442, “University of Dundee, Small-Polar-MMV Screening Library” (2021).
The campaign covered roughly 48,000 compounds. About 13,000 (27%) showed an effect of 50% or more. The list shows a part of the results.

System: Wolbachia pipientis
Assay: Anti-Wolbachia Cell-Based Screen
Assay type: functional
Design: scale not given: in the data most compounds retested in dose-response had high values
Conditions: 5 µM

SMILES	Percent Effect [%]
CC(=O)N1C[C@@H](c2ccsc2)[C@@H]2CN(Cc3cccc(Cl)c3)CC[C@@H]21	2.234
Cc1ccc(N2CC[C@@H]3O[C@@H](c4ccncn4)C[C@H]3C2)nn1	17.26
COc1ccc(-c2n[nH]cc2CN2CCSCC2)c(OC)c1	5.008
CCc1nc(Cn2nc(COC)oc2=O)cs1	8.463
Cc1cc(=O)[nH]c(CCNC(=O)C(c2ccc(F)cc2)N(C)C)n1 (centres undefined)	1.632
COCCN(CCOC)Cc1c(C)nc2ccccc2c1O	87.45
CC(C)c1ccc(/C=C/CC(=O)NC2CCN(C(N)=O)C2)cc1 (centres undefined)	-19.1
O=C(OCc1ccccc1)C1CCCN1Cc1nc(C2CC2)no1 (centres undefined)	13.28
COCCN1CC2(CCC1=O)CCN(Cc1nnc(C)o1)CC2	2.828
COc1ccccc1CNC(=O)N1CCCC(CO)C1 (centres undefined)	3.322
O=c1cc(CNCc2ccc3c(c2)OCO3)nc2ccccn12	121
CCn1c(CN(C)C)nnc1C1CCN(Cc2cccc(OC)c2)CC1	12.38
CO[C@@H]1CCC[C@@H](N(C)C(=O)c2cn3cc(C)ccc3n2)[C@H]1O	110.8
Cc1ccc2oc(C(=O)N3CCc4nnc(N(C)C)cc4C3)cc2n1	-8.128
Cc1ccc(CNC(=O)CCSCc2csc(C)n2)cn1	-0.6284
CNC(=O)c1ccc(S(=O)(=O)NCCc2ccccn2)cc1	-1.31
Cc1cccc(CNC(=O)Nc2ccc3c(c2)CCCC(=O)N3)c1	-8.181
O[C@H]1COCCN(Cc2cccc3c2OCO3)C1	-4.774
O=C(O)c1ccc(S(=O)(=O)Nc2ccc(Cl)c(F)c2)c(F)c1	4.995
CCNc1nc(-c2cccnc2)c(-c2ccnc(NS(C)(=O)=O)n2)s1	73.47
COCC1COCCC12CCN(S(=O)(=O)c1ccc(C)cc1)CC2 (centres undefined)	101.4
Cc1cccc(CN2CCN(Cc3ccccc3)CC(O)C2)n1 (centres undefined)	-8.122
Cn1c(=O)c2c(n3ncnc13)NC(=O)CC2c1ccc(F)cc1 (centres undefined)	107.2
Cn1cnc2c(-c3cccnc3)nc(C3CCN(S(C)(=O)=O)CC3)cc21	-22.74
Cn1ccnc1-c1ccc(NC[C@H]2CCc3ccccc3O2)nn1	2.045

SMILES	Percent Effect [%]
CC1CCN(CCNC(=O)C2CCN(S(N)(=O)=O)CC2)CC1	-8.736
COCCOCC(=O)Nc1cc(C)ccc1F	111.1
CC(=O)NCCC1CCCCN1S(=O)(=O)c1cccc(F)c1 (centres undefined)	85.51
O=C(CNC(=O)c1cnc2ccccc2c1O)NCCn1ccnc1	-3.022
Cc1cc(N2CCCC2Cn2nc(C)cc2C)n2ncnc2n1 (centres undefined)	10.49
CC(C)CNC(=O)Cn1cc(C(N)=O)c(-c2ccccc2)n1	7.305
CC(NC(=O)NCCCn1cccn1)c1cccnc1 (centres undefined)	14.81
Cc1ccc(C(=O)N2CCc3ncnc(C)c3CC2)cc1F	4.805
CNC(=O)c1cccc(Nc2cnn(C)c2)c1	-6.81
Cc1nc(CN2CCC(C(=O)O)(n3ccc(-c4ccco4)n3)CC2)co1	4.507
Cc1nccc(N2C[C@H](NC(=O)CNS(C)(=O)=O)[C@@H](C3CC3)C2)n1	-1.379
Cc1ccc2c(c1)CN(C(=O)c1cnc(C)cn1)C(CN(C)C)CO2.Cl (centres undefined)	102.7
CN(CC1CCCC1)C(=O)c1cn(C)nc1-c1cccnc1	-17.59
Cc1ccc(OC2(C(=O)O)CCN(C(=O)c3cccc(F)c3)CC2)cn1	1.243
CNS(=O)(=O)c1cc(C(=O)NC2COc3ccccc32)cc(C)c1C (centres undefined)	105.8
CCN(CC)C(=O)Cn1ccc2cc(NC(=O)C3CC3)ccc21	-9.83
COc1c(C(=O)N2CCOCC2)cnc2c1c(C)nn2C	129.8
Cc1cc(C(=O)N2CCN(c3ccncc3Cl)CC2)n(C)n1	77.84
CC(=O)Nc1ccc(OCc2noc(C(=O)N3CCCCCC3)n2)cc1	101
COc1cccc(S(=O)(=O)CCN2CCC3(CC2)OCCO3)c1	-7.046
COCc1cc(CNC(=O)c2c(C)cc(C)[nH]c2=O)n[nH]1	-6.309
CNC(=O)CCS(=O)(=O)Cc1nnnn1-c1ccccc1	7.116
CNC(=O)C(C)S(=O)(=O)Cc1csc(-c2cccs2)n1 (centres undefined)	-15.96
CCNC(=O)c1ccnc(NCC2COc3cc(OC)ccc3C2)c1 (centres undefined)	-7.933
CN(C)c1cccc(C(=O)N2CCn3c(nnc3-c3ccccc3)C2)c1	0.7654

SMILES	Percent Effect [%]
CC(=O)N[C@@H]1CN(C(=O)c2cc3sccc3[nH]2)C[C@H]1c1ccc(C)o1	26.08
Cc1ccccc1OC1CCN(CC(=O)Nc2c(C)nn(C)c2C)CC1	133
CCN(C)C[C@@H]1CN(Cc2cnc3c(S(C)(=O)=O)cnn3c2)C[C@@H]1CO	-15.72
COc1ccc(-c2nc(CNC(C)Cn3cccn3)cs2)cc1 (centres undefined)	6.683
O=C1NCCCCC1NC(=O)C1(c2ccc3c(c2)OCCO3)CCCC1 (centres undefined)	-1.756
Nc1nc2c(c(NCc3cnc4c(c3)CCC4)n1)CCNC2	77.65
Cc1nc(NCCN2CCCC2=O)cc(C2CN(C(C)C)CCO2)n1 (centres undefined)	108.1
Cc1ncc2c(n1)CN(Cc1nnc(Cc3ccccc3)o1)CC2	5.635
Cc1cc(C)n(CC2CN(CC3CCCC3)CCO2)n1 (centres undefined)	115
COc1ccc(C(C(=O)O)N(C)CCN2CCCC2)c(C)c1 (centres undefined)	0.7603
CC(=O)N1CCCCCC1C1CCN(Cc2nc(C(C)C)no2)CC1.Cl (centres undefined)	9.412
Cc1ccc(NC2CCN(C(=O)c3ccco3)CC2)nn1	66.81
CC(C)(CNc1ccc2ccc(F)cc2n1)NS(C)(=O)=O	-16.93
CCc1nnc2n1CCN(C(=O)c1cc3c(F)cccc3[nH]1)C2	92
O=C(c1ccc(Cl)cc1)N1CC2(CCNC2)OCc2ccccc21 (centres undefined)	113.7
Cn1cc(C(=O)NCc2cn3c(n2)CN(Cc2ccccn2)CC3)cn1.O=C(O)C(F)(F)F.O=C(O)C(F)(F)F	1.361
CCCc1noc(CS(=O)(=O)CC(=O)NC(C)CCC)n1 (centres undefined)	14.1
CC(C(=O)NC1CC1)S(=O)(=O)Cc1noc(C(C)(C)C)n1 (centres undefined)	12.74
CC(C)c1nnc2n1CCN(C(=O)c1cc3cc(F)ccc3[nH]1)C2	98.88
CC(C)CN1CCc2[nH]cnc2C12CCN(C(=O)c1ccccn1)CC2	2.853
Cc1ccc(O)c(C(=O)N2CCCC2c2nncn2CC(C)C)c1 (centres undefined)	-6.935
Nc1nc2c(c(NCc3ccncc3)n1)CCCC2	-16.82
CCC(CN1CCCC1)NC(=O)C1(c2cccc(F)c2)CC1.O=C(O)CC(O)(CC(=O)O)C(=O)O (centres undefined)	113.9
c1cc(-c2c[nH]c([C@@H]3COCCN3C3CCOCC3)n2)ccn1	-2.86
Cc1nnc([C@]23COC[C@H]2CN(Cc2cccs2)C3)o1.O=C(O)C(F)(F)F	0.3646

SMILES	Percent Effect [%]
CC(C)N1CCC(CN2CCn3nc(CNC(=O)N(C)C)cc3C2)CC1	6.322
CNC(=O)CN1C(=O)CCC12CCCN(Cc1cccc(F)c1)C2.O=C(O)C(F)(F)F.O=C(O)C(F)(F)F (centres undefined)	0.4911
COCc1cc(CNC(=O)c2cccc3c2OCC3)n[nH]1	-6.489
COc1ccc(S(=O)(=O)Nc2cccnc2-n2cncn2)cc1C	-1.49
CC(C)[C@H](N)CC(=O)Nc1nc(-c2cnc(N3CCOCC3)nc2)cs1.Cl	116.3
CO[C@H]1CN(c2ccccc2)S(=O)(=O)[C@@]12CCN(Cc1ccccc1)C2	88.28
CCn1ccnc1CN(C)Cc1nc(Cc2ccccc2Cl)no1	-11.87
CN(C)c1nc2c(c(=O)[nH]1)CCN(C(=O)c1c[nH]c(=O)c(Cl)c1)C2	24.13
CNS(=O)(=O)c1cc(C(=O)N2CCCCCC2CC(C)C)co1 (centres undefined)	3.036
COCCN1CC2(CCCN(C(=O)NCCc3cccs3)C2)CCC1=O (centres undefined)	2.041
O=C(CSCc1ccccn1)NCC1CC1	22.7
Cc1ccc(C(C)(O)CNC(=O)c2sccc2Br)o1 (centres undefined)	16.11
O=C(C1CCOCC1)N1CC[C@H]2[C@H]1CCN2c1nncs1.O=C(O)C(F)(F)F	9.105
CNc1cnc(CC2COCCN(CCOc3ccccc3)C2)cn1 (centres undefined)	158.8
COc1ccc2c(=O)n(CC3CCCCN3C)ccc2c1OC (centres undefined)	-25.61
C=C(C)CN(CC)Cc1nc(CC)no1	1.944
Cn1cc(N2CCC(NC(=O)c3ccccc3F)C2=O)cn1 (centres undefined)	1.627
COC[C@@]12CCO[C@@H]1CCN(Cc1ccccc1F)C2.O=C(O)C(F)(F)F	-5.713
Cl.c1nc(CCC2CCCN2)cc(N2CCCOCC2)n1 (centres undefined)	-10.48
Cc1cccc(C(C)NCC2CCS(=O)(=O)CC2)c1 (centres undefined)	-4.903
Cc1ccc2c(c1)c(CNC(=O)C1CCCN(CC(N)=O)C1)nn2C (centres undefined)	-18.62
O=C1N(c2ccccc2)Cc2nc(=O)[nH]n21	8.633
Cc1ccc(C(=O)N2CC[C@@H]3[C@H]2CCC(=O)N3CCN(C)C)cn1.O=C(O)C(F)(F)F.O=C(O)C(F)(F)F	19.11
CN(Cc1ccc2nonc2c1)C(=O)c1ccc(C2CCCO2)s1 (centres undefined)	-9.176
